# Test results as given in PubChem BioAssay AID1159580 (chemical genetic matrix, 2015).
# Where “and” joins values, the source holds several entries; their conditions need not be identical. Equal entries are not always repeated. Among all 5,500 compounds or so, about 2,000 (36%) were called active. About 18% were inconclusive and are not listed. This is one part of the list. Unmarked numbers belong to inactive results. Rule as the data show it: active = normalized growth mostly below about 0.91 (no sharp cut-off); inconclusive = no clear call, values can overlap the other calls; inactive = mostly above about 0.92.
# Assay: chemical genetic growth profiling, strain panel (AID 1159580);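 also: tested at 20 µM; growth read once vehicle control cultures reached saturation at 30 °C; 1 = growth at the plate median or of vehicle wells; lower values mean less growth of the strain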
# Details: S. cerevisiae deletion strains, growth OD
structure (smiles),measurement,setting,value
Cc1cc(O)ccc1Cl,normalized growth,"locus YAL021C, strain ccr4, active compounds read low",1.11 [resistant] (active)
same,normalized growth,"locus YAL026C, strain drs2, active compounds read low",1.01
same,normalized growth,"locus YAL030W, strain snc1, active compounds read low",1.02
same,normalized growth,"locus YBL061C, strain skt5, active compounds read low",0.992
same,normalized growth,"locus YBR009C, strain hhf1, active compounds read low",0.999
same,normalized growth,"locus YBR021W, strain FUR4, active compounds read low",1.02
same,normalized growth,"locus YBR023C, strain chs3, active compounds read low",1.01
same,normalized growth,"locus YBR171W, strain sec66, active compounds read low",0.997
same,normalized growth,"locus YBR229C, strain ROT2, active compounds read low",1
same,normalized growth,"locus YBR231C, strain swc5, active compounds read low",0.993
same,normalized growth,"locus YBR279W, strain paf1, active compounds read low",1.02
same,normalized growth,"locus YCL011C, strain gbp2, active compounds read low",1.01
same,normalized growth,"locus YCL016C, strain dcc1, active compounds read low",1.01
same,normalized growth,"locus YCL029C, strain bik1, active compounds read low",0.983
same,normalized growth,"locus YCL069W, strain vba3, active compounds read low",1.02
same,normalized growth,"locus YCR088W, strain abp1, active compounds read low",1.01
same,normalized growth,"locus YDL005C, strain med2, active compounds read low",1.02
same,normalized growth,"locus YDL035C, strain GPR1, active compounds read low",0.955
same,normalized growth,"locus YDL040C, strain nat1, active compounds read low",1
same,normalized growth,"locus YDL074C, strain BRE1, active compounds read low",0.987
same,normalized growth,"locus YDL101C, strain DUN1, active compounds read low",1.03
same,normalized growth,"locus YDL185W, strain tfp1, active compounds read low",0.986
same,normalized growth,"locus YDL192W, strain arf1, active compounds read low",1
same,normalized growth,"locus YDR001C, strain nth1, active compounds read low",1.01
same,normalized growth,"locus YDR069C, strain doa4, active compounds read low",1.03
same,normalized growth,"locus YDR101C, strain arx1, active compounds read low",0.992
same,normalized growth,"locus YDR137W, strain rgp1, active compounds read low",0.816 (active)
same,normalized growth,"locus YDR159W, strain sac3, active compounds read low",0.784 (active)
same,normalized growth,"locus YDR162C, strain NBP2, active compounds read low",0.986
same,normalized growth,"locus YDR195W, strain ref2",1.2 [resistant] (active)
same,normalized growth,"locus YDR297W, strain sur2, active compounds read low",1.03
same,normalized growth,"locus YDR318W, strain mcm21, active compounds read low",0.993
same,normalized growth,"locus YDR334W, strain swr1, active compounds read low",1.02
same,normalized growth,"locus YDR335W, strain msn5, active compounds read low",1
same,normalized growth,"locus YDR388W, active compounds read low",1
same,normalized growth,"locus YDR392W, strain spt3, active compounds read low",0.944
same,normalized growth,"locus YDR502C, strain sam2, active compounds read low",0.974
same,normalized growth,"locus YEL003W, strain gim4, active compounds read low",1.01
same,normalized growth,"locus YEL037C, strain rad23, active compounds read low",1.01
same,normalized growth,"locus YEL061C, strain CIN8 (second series), active compounds read low",1.01
same,normalized growth,"locus YEL061C, strain CIN8, active compounds read low",0.999
same,normalized growth,"locus YER015W, strain faa2, active compounds read low",0.993
same,normalized growth,"locus YER016W, strain bim1, active compounds read low",0.994
same,normalized growth,"locus YER110C, active compounds read low",1.01
same,normalized growth,"locus YER111C, strain swi4, active compounds read low",1.01
same,normalized growth,"locus YER155C, strain BEM2 (second series), active compounds read low",0.991
same,normalized growth,"locus YER155C, strain BEM2, active compounds read low",1
same,normalized growth,"locus YER167W, strain BCK2, active compounds read low",0.997
same,normalized growth,"locus YFR010W, strain ubp6, active compounds read low",1
same,normalized growth,"locus YGL078C, strain dbp3, active compounds read low",0.981
same,normalized growth,"locus YGL086W, strain mad1, active compounds read low",0.968
same,normalized growth,"locus YGL167C, strain pmr1, active compounds read low",1.02
same,normalized growth,"locus YGL173C, strain kem1, active compounds read low",0.948
same,normalized growth,"locus YGL227W, strain vid30, active compounds read low",1
same,normalized growth,"locus YGL240W, strain doc1, active compounds read low",0.999
same,normalized growth,"locus YGL248W, strain PDE1, active compounds read low",1.02
same,normalized growth,"locus YGL253W, strain hxk2, active compounds read low",1.01
same,normalized growth,"locus YGR135W, strain pre9, active compounds read low",1.02
same,normalized growth,"locus YGR252W, strain gcn5, active compounds read low",0.936
same,normalized growth,"locus YHR013C, strain ard1, active compounds read low",1.13
same,normalized growth,"locus YHR027C, strain rpn1, active compounds read low",0.991
same,normalized growth,"locus YHR030C, strain SLT2, active compounds read low",0.999 and 0.932
same,normalized growth,"locus YHR079C, strain IRE1 (second series), active compounds read low",1.01
same,normalized growth,"locus YHR079C, strain IRE1, active compounds read low",0.954
same,normalized growth,"locus YHR094C, strain hxt1, active compounds read low",1.01
same,normalized growth,"locus YHR129C, strain ARP1, active compounds read low",1.01
same,normalized growth,"locus YHR142W, strain chs7, active compounds read low",0.981
same,normalized growth,"locus YHR200W, strain rpn10, active compounds read low",1
same,normalized growth,"locus YIL066C, strain RNR3, active compounds read low",1
same,normalized growth,"locus YIL073C, strain SPO22, active compounds read low",1.04
same,normalized growth,"locus YIL125W, strain kgd1, active compounds read low",1.01
same,normalized growth,"locus YIR030C, strain dcg1, active compounds read low",1
same,normalized growth,"locus YJL092W, strain hpr5, active compounds read low",0.989
same,normalized growth,"locus YJL095W, strain BCK1 (second series), active compounds read low",1.01
same,normalized growth,"locus YJL095W, strain BCK1, active compounds read low",1.02 and 0.938
same,normalized growth,"locus YJL115W, strain asf1, active compounds read low",1.02
same,normalized growth,"locus YJL129C, strain trk1, active compounds read low",1
same,normalized growth,"locus YJL134W, strain LCB3, active compounds read low",1.01
same,normalized growth,"locus YJL154C, strain vps35, active compounds read low",1.01
same,normalized growth,"locus YJL164C, strain tpk1, active compounds read low",1.02
same,normalized growth,"locus YJL166W, strain qcr8, active compounds read low",1
same,normalized growth,"locus YJL168C, strain set2, active compounds read low",1.01
same,normalized growth,"locus YJL187C, strain SWE1 (second series), active compounds read low",1.02
same,normalized growth,"locus YJR043C, strain POL32, active compounds read low",0.991
same,normalized growth,"locus YJR066W, strain TOR1, active compounds read low",0.942
